In the library only some 4% were active in any assay of this set; here they are far more common.
MazF activator: activators of E. coli MazEF toxin-antitoxin RNase; FAM/BHQ RNA-DNA oligo cleavage fluorescence, 5 h; P0AE70; 0.32% of 350,000 active; activation, % at 20 µM; in the data active = activation above about 50%
Target sequence (P0AE70 whole entry, looked up): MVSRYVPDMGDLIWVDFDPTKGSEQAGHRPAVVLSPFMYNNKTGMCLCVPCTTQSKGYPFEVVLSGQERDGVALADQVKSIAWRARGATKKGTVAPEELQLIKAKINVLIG
Mtb bLac sens: beta-lactam sensitization of Mtb H37Rv; M. tuberculosis H37Rv growth with meropenem, percent inhibition; inhibition, % at 25 µM; 0.27% of 330,000 active; AID 434955;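 also: growth measured after seven days incubation then overnight dye step; 0% = bacteria only wells and 100% = bacteria with antibiotic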
GDH-TPI counter-1: inhibits GDH-TPI coupling enzymes, artifact for Mtb FBA screen. GDH-TPI coupled enzyme counterscreen, NADH absorbance. inhibition, % at 4.8 µM. 1.2% of 360,000 active. AID 588335; in the data active = inhibition above about 30%;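 also: 0% = DMSO wells and 100% = wells lacking the enzyme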
Mtb FBA inh: Mtb fructose-bisphosphate aldolase inhibition; inhibition, % at 1 µM; 2.3% of 360,000 active; P9WQA3; purified M. tuberculosis FBA, fluorescence read-out; in the data active = inhibition above about 27%;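 also: 0% = vehicle and 100% = reference inhibitor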
Target sequence (P9WQA3 whole entry, looked up): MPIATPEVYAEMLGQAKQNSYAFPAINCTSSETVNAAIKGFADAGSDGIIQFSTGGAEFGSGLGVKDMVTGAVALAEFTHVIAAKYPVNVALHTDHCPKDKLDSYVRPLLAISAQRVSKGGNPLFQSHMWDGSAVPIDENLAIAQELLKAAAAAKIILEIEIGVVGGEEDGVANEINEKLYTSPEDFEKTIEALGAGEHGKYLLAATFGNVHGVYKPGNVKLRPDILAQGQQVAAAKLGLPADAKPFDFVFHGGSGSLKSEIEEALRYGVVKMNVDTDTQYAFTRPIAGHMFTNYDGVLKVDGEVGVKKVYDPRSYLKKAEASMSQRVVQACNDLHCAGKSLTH
CCHFV vOTU inh: blocks the CCHF virus ovarian tumor domain protease | CCHFV vOTU protease, Pep-AMC fluorescence | inhibition, % at 11.5 µM | 0.55% of 370,000 active | AID 651958; in the data active = inhibition above about 30%; also: 0% = vehicle wells with enzyme and 100% = no enzyme wells
Mtb FBA confirm: confirmation of M. tuberculosis fructose-bisphosphate aldolase inhibitors. 78% of 5,600 active. inhibition, % at 1 µM. shares compounds with Mtb FBA inh. purified M. tuberculosis FBA, fluorescence read-out; in the data active = inhibition above about 27%;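 also: 0% = vehicle wells and 100% = reference inhibitor wells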
GDH-TPI counter-2: GDH-TPI inhibition counter-screen for FBA inhibitors. AID 652141. shares compounds with Mtb FBA inh. GDH-TPI coupled enzyme counterscreen, fluorescence. 81% of 5,600 active. inhibition, % at 1 µM; in the data active = inhibition above about 10%
GDH-TPI DR: counter-screen for M. tuberculosis FBA inhibitors: GDH-TPI dose response | shares compounds with Mtb FBA inh | GDH-TPI coupled enzyme assay, fluorescence, artifact counterscreen | IC50, µM | 79% of 170 active
An asterisk follows results filed as active; ? = inconclusive; · = not tested or not shown; + = active, no number. Unless noted, no rule for the calls is given here.

SMILES	MazF activator	Mtb bLac sens	GDH-TPI counter-1	Mtb FBA inh	CCHFV vOTU inh	Mtb FBA confirm	GDH-TPI counter-2	others
O=C1CCNc2cc3ccccc3cc21	-16.7	11.7	6.4	23.3	·	·	·
Cc1ccc(S(=O)(=O)N(C)[C@H]2C[C@H]3c4[nH]c5cccc(-c6ccccc6)c5c4CCN3C(=O)[C@H]2[C@H](C)O)cc1	·	·	·	·	-117.4	·	·
Cc1csc2nc3cc(C(N)=O)ccc3c(=O)n12	2.8	-6.0	11.4	71.6*	-54.2	+	+
COc1cc2[nH]c(C(=O)NCC3CCCO3)cc2c(OC)c1OC (stereo not given)	8.9	2.0	2.9	32.2*	-16.6	+	+
Cc1ccc(C(=O)O/N=C(\N)c2ccccn2)cc1	7.1	6.6	-4.6	2.1	15.7	·	·
CC(C)C(NC(=O)c1ccc(C(C)(C)C)cc1)C(=O)N1CCC(C(N)=O)CC1 (stereo not given)	3.2	0.9	2.8	-0.8	10.6	·	·
CN[C@H]1C[C@H]2c3[nH]c4c(-c5ccc6c(c5)OCO6)cccc4c3CCN2C(=O)[C@H]1[C@H](C)O	·	·	·	·	-15.7	·	·
COc1ccccc1-c1nc2ccccc2nc1-c1ccccc1OC	1.7	1.4	10.7	28.4*	-1.4	165.8*	140.5*
COc1ccc(S(=O)(=O)NC2CCc3ccccc32)cc1OC (stereo not given)	-3.7	4.1	-0.4	2.3	-0.2	·	·
CCCCS(=O)(=O)Nc1ccc(C)cn1	4.0	-1.8	-1.1	41.4*	-28.6	+	+
COc1ccc2nc(-c3ccccc3)[nH]c(=O)c2c1	5.7	·	21.9	-0.6	1.0	·	·
COc1cccc(-c2ccc(C#N)c(=O)[nH]2)c1	8.3	-3.1	18.9	111.2*	-54.2	+	+
CCCC[C@H](C(=O)N(C)c1cccc(OC)c1)[C@@H](O)c1ccc(Cl)cc1	·	·	·	·	16.5	·	·
COC(=O)[C@]12C[C@H](CC(=O)N3CCN(C(=O)C4CC4)CC3)C(=O)N(Cc3cccc4ccccc34)C1=C[C@H](C(C)(C)C)O[C@@H]2C	·	·	·	·	17.4	·	·
COC(=O)C1=CN(Cc2ccc(OC)cc2)C=C(C(=O)OC)C1c1ccsc1	-9.4	-4.7	1.6	97.9*	-109.5	130.9*	86.5*
COCCNC(=O)c1ccc(-c2cn[nH]c2)c2ccoc12	·	·	12.5	56.6*	-8.2	43.5*	36.6*
CN1C(=O)c2ccccc2N(C)C1c1cccs1 (stereo not given)	-4.2	10.0	15.2	36.0*	-55.3	199.6*	136.3*
Cn1c(=O)c2cc(NC(=O)NCc3ccc(Cl)cc3Cl)ccc2n1Cc1ccccc1	·	·	8.0	48.3*	-36.4	152.5*	116.6*
CC(C)c1nc2oc3c(NCCO)ncnc3c2c2c1COC(C)(C)C2	7.9	-2.2	-12.3	87.6*	-12.2	129.1*	99.4*
CCOC(=O)[C@@]12CCC3=C1N(CCC3)C(=O)[C@H](CC(=O)N1CCCC1)C2	·	·	·	·	-8.2	·	·
CSc1ccc(S(=O)(=O)N(CC(=O)NCc2ccccn2)c2ccc(C)cc2)cc1	-41.5	-4.8	-2.7	76.9*	5.3	180.7*	141.2*
Cc1cccn2c(=O)c3cc(S(=O)(=O)c4ccccc4)c(=N)n(CC4CCCO4)c3nc12 (stereo not given)	19.5	0.0	·	·	·	·	·
COc1ccc2oc(=O)c(C(=O)N3CCN(c4ccccc4)CC3)cc2c1	0.6	-1.4	14.4	1.9	1.4	·	·
CCC(=O)Nc1nnc(-c2ccncc2)s1	5.5	-8.8	-3.2	42.5*	-6.5	100.0*	88.8*
c1ccc(C[n+]2cccc3c4ccccc4ccc32)cc1	3.2	-7.7	5.8	40.5*	-65.7	+	+
SMILES	MazF activator	Mtb bLac sens	GDH-TPI counter-1	Mtb FBA inh	CCHFV vOTU inh	Mtb FBA confirm	GDH-TPI counter-2	others
Cc1oc2cc3oc(=O)c(CC(=O)N[C@@H](C)C(=O)NC(Cc4ccc(Cl)cc4)C(=O)O)c(C)c3cc2c1C (stereo not given in full)	-2.7	2.6	9.0	5.1	-18.9	·	·
C/C(=C\COc1ccc2ccc(=O)oc2c1)CC[C@@H](O)C(C)(C)O	-2.2	0.0	16.2	83.1*	-26.3	-4.6	-4.8
N#Cc1nc(-c2ccc(OCc3ccccc3)cc2)oc1NCc1cccnc1	2.0	77.9	8.4	7.3	-7.3	·	·
O=C(C1CCN(c2ncnc3c2sc2cccc(F)c23)CC1)N1CCN(Cc2ccccc2)CC1	·	·	·	·	0.9	·	·
Cc1ccn2cc(-c3cccc(NC(=O)CCC(=O)O)c3)nc2c1	11.3	-10.4	7.5	44.0*	-22.1	44.7*	33.6*
CCOC(=O)CC[C@H]1CC[C@]2(CCCN(C(=O)c3cccnc3)C2)O1	·	·	·	·	-4.8	·	·
Cc1cccn2c(=O)c3cc(C#N)c(=O)n(Cc4cccnc4)c3nc12	11.8	·	6.4	110.9*	-78.4	86.9*	71.0*
Cc1nnc(-c2cccc(Br)c2)c2cn(-c3ccc(Br)cc3)nc12	-68.6	-21.1	-8.4	2.8	7.9	·	·
C#CCn1c(-c2cccs2)nc2ccccc21	-15.6	2.5	10.4	67.6*	-8.2	61.5*	39.3*
CCOC(=O)c1ccc(NC(=O)Nc2ccc3c(c2)OCCO3)cc1	0.6	14.2	-1.7	0.4	2.7	·	·
O=C(NCCCN1CCCC1=O)Nc1ccc([N+](=O)[O-])cc1	3.8	?	21.4	-1.9	-3.7	·	·
COc1cc2c(cc1NC(=S)Nc1cccc(C)c1)oc1ccccc12	2.3	76.5	31.0*	86.7*	-25.1	11.7	-4.2	GDH-TPI DR=>10
COC(=O)[C@]12C[C@H](CC(=O)NCCCN3CCCC3=O)C(=O)N(Cc3ccco3)C1=C[C@H](COCc1ccccc1)O[C@@H]2C	·	·	·	·	-5.0	·	·
CC(=O)N=c1c(C#N)cc2c(=O)n3ccccc3nc2n1Cc1ccccc1	-3.2	0.6	-6.6	28.0*	-25.6	122.3*	107.8*
CC(C)C[C@H]1COc2cc(N3CCSCC3)ccc2S(=O)(=O)N1C	·	·	·	·	-28.1	·	·
COc1ccc(CCNC(=O)C(=O)c2cn(CC(=O)N3CCOCC3)c3ccccc23)cc1OC	-1.7	0.5	12.1	27.1*	16.8	+	+
CN1C(=O)c2ccccc2N(C)C1c1ccccc1Cl (stereo not given)	3.2	-2.3	-6.7	64.5*	-89.8	56.7*	38.3*
CN(C)/C=N/c1nc2nccc(-c3cccc(Cl)c3)n2n1	4.4	1.7	0.6	34.1*	-60.9	10.5	-5.1	GDH-TPI DR=2.18*
Cc1nc2nc(NCc3cccs3)nn2c(C)c1Cl	-4.3	-7.7	3.4	35.0*	-23.1	62.2*	41.5*
COc1ccc([C@H]2OC(=O)C[C@H]2C(=O)N2CCCC2)cc1OC	·	·	·	·	-7.4	·	·
COc1ccc(OC)c(/C=N/NC(=O)C(=O)N/N=C/c2cc(OC)ccc2OC)c1	-7.0	0.6	12.8	2.5	-5.9	·	·

Compound activity: PubChem BioAssay, several laboratories
